Reference: PubChem BioAssay AID1851 (National Center for Advancing Translational Sciences (NCATS), 2009)
Values joined by “and” are separate entries in the source; they are usually repeats but may differ in a detail not shown here. Equal entries are not always repeated. Hit rate of the full screen: of about 16,000 compounds, about 4,000 (25%) were called active. Inconclusive results (about 26%) are left out. Calls follow the shape of the dose curve; as a rule, active = well fitted curve in the direction sought with a large enough effect; inconclusive = small, poorly fitted or top-dose-only effect, or effect the other way; inactive = no such curve, though single readings can be large or run the other way. Not all results are given here. Some structures have more than one record in an assay (separate samples or runs), and their calls can disagree.

Molecular target: Cytochrome P450 2C9 (Homo sapiens) (UniProt P11712)
Sequence (P11712 whole entry, looked up): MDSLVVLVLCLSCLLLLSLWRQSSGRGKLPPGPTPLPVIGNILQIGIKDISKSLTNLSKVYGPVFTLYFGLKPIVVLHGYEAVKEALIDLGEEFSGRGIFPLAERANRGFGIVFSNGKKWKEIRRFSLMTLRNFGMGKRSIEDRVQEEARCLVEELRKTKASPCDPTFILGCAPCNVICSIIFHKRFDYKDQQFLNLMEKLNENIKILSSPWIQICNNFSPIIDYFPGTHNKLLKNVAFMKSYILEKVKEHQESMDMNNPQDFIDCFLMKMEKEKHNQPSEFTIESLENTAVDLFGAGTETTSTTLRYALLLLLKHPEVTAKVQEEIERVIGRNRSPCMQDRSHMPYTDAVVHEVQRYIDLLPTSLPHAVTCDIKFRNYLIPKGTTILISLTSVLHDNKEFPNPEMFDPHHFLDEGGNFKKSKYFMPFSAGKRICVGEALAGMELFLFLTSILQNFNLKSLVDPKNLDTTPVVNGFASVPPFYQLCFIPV
Test: Cytochrome panel assay with activity outcomes
Conditions: recombinant CYP, pro-luciferin dealkylation, luminescence, p450-cyp2c9; series mostly up to 57.1 µM; activity, negative = inhibition: at the top concentration
% is scaled to controls: 0 for no effect and ±100 for the full control effect.

Row | SMILES | AC50 | activity, negative = inhibition
1 | Cc1cc(Cl)nc2ccc(Cc3ccc4nc(Cl)cc(C)c4c3)cc12 | – | 0.565% [at 11.4 µM] (inactive)
2 | CO[C@@H]1COC(=O)[C@@H](C)NC(=O)C/C=C\[C@@H](C)[C@H](NS(=O)(=O)c2ccc(C)cc2)COC(=O)[C@H](C)NC(=O)C/C=C\[C@H]1C | – | 9.56% [at 11.4 µM] (inactive)
3 | Nc1ccc(N2C(=O)c3ccccc3C2=O)c(Cl)c1 | inactive | –
4 | O=S(=O)(c1ccccc1)N1CCN(c2cc(-c3ccccc3)nc3ncnn23)CC1 | 12.6 µM (active) | –
5 | N#Cc1cccc(-c2nccc(NCc3cccs3)n2)c1 | – | 5.43% [at 2.29 µM] (inactive)
6 | CC(NC(=O)c1cccc(F)c1)C(c1cccs1)N1CCN(C)CC1 (stereo unspecified) | – | -13% (inactive)
7 | COc1cccc(-c2cc(NCc3ccccc3)ncn2)c1 | – | -1.27% [at 2.29 µM] (inactive)
8 | COC(=O)C/C=C\[C@@H](C)[C@@H](/C=N\OC[C@@H](O)[C@H]1O[C@H]2OC(C)(C)O[C@H]2[C@@H]1O)NS(=O)(=O)c1ccc(C)cc1 | – | 2.11% [at 11.4 µM] (inactive)
9 | COCCn1c(=O)c(-c2cccc(C#N)c2)nc2cnc(N3CCNCC3)nc21 | 3.98 µM (active) | –
10 | CCC1(C)Cc2c(sc3nnn(CC(=O)Nc4cccc5ccccc45)c(=O)c23)CO1 (stereo unspecified) | 7.94 µM (active) | –
11 | COc1ccccc1CNc1cc(-c2cccc(C#N)c2)ncn1 | – | 8.28% [at 2.29 µM] (inactive)
12 | CCOC(=O)C[C@@H](C(=O)OCC)[C@@H]1CCCCC1=O | – | 19.8% [at 11.4 µM] (inactive)
13 | c1cc(CSSCc2ccncc2)ccn1 | 1.58 µM (active) | –
14 | O=C(N[C@@]1(C(=O)O)C[C@@H]1c1ccccc1)c1ccccc1 | – | 5.78% [at 11.4 µM] (inactive)
15 | Cc1ccc(N2CCN(CCC(=O)O)CC2)cc1 | – | 10.3% [at 11.4 µM] (inactive)
16 | CC1CCN(CC(=O)N2c3ccccc3Sc3cc4ccccc4cc32)CC1 | – | -17.9% [at 11.4 µM] (inactive)
17 | Cc1ccc(N(Cc2ccc([N+](=O)[O-])cc2)C(=O)c2ccco2)cc1 | 3.16 µM (active) | –
18 | CCOc1ccc2c(ccc(/C=C\c3cc(C)c4cccnc4c3O)[n+]2C)c1 | – | 5.89% [at 11.4 µM] (inactive)
19 | CCOC(=O)c1c(C)oc2c1c(C=NC1CCS(=O)(=O)C1)c(O)c1ccccc12 (stereo unspecified) | – | -4.9% (inactive)
20 | COc1ccc(C(=O)N2CCC3(CC2)CCN(c2ccncc2)CC3)cc1 | – | 1.22% (inactive)
21 | OC[C@@H](O)COc1cccc2ccccc12 | – | -24.2% (inactive)
22 | CCCCOc1ccc(-c2nnn(CC(=O)c3c[nH]c4ccccc34)n2)cc1 | – | -13.3% (inactive)
23 | CSC1=N/C(=C\c2ccc(C)cc2)C(=O)S1 | 22.4 µM (active) | –

Row | SMILES | AC50 | activity, negative = inhibition
24 | CC(C)(CO)[C@H](O)C(=O)NCCCO | – | -1.14% [at 25.6 µM] (inactive)
25 | CNc1cc(CSC)nc(SCc2ccc(Cl)c(Cl)c2)n1 | 8.91 µM (active) | –
26 | Cc1cccc(Nc2ccccc2C(=O)O)c1C | 7.94 µM (active) | –
27 | Cc1noc(C)c1-c1ccc2ncnc(NCc3cccs3)c2c1 | – | -7.45% [at 2.29 µM] (inactive)
28 | COc1ccc(OC)c2[nH]c(=O)c(CCNC(=O)c3ccc(S(=O)(=O)N4CCCC4)cc3)cc12 | 11.2 µM (active) | –
29 | CC1=NNC(=O)C1CCC(=O)N/N=C\c1ccccc1[N+](=O)[O-] (stereo unspecified) | – | -22.2% (inactive)
30 | CC(C)(C)N(NC(=O)Nc1ccccc1)C(=O)c1ccccc1Cl | 14.1 µM (active) | –
31 | COc1cccc(-c2cc(NCc3cccs3)ncn2)c1 | – | -10.2% [at 2.29 µM] (inactive)
32 | COc1ccccc1N1CCN(CCCNc2cc(=O)n(C)c(=O)n2C)CC1 | inactive and 12.6 µM (active) | –
33 | CC(C)NCC[C@@H](O)c1cc2ccccc2o1 | – | 17.2% [at 11.4 µM] (inactive)
34 | Fc1ccccc1NC(=S)NCCc1ccccc1 | 7.94 µM (active) | –
35 | O=C(O)CCC(=O)c1ccc2sc3ccccc3c2c1 | – | -2.22% [at 11.4 µM] (inactive)
36 | O=C(NCC1CCCO1)c1nn2c(c1Cl)NC(c1ccc(F)cc1)CC2C(F)(F)F (stereo unspecified) | 25.1 µM (active) | –
37 | Cn1cccc1C(=O)N1CCC2(CC1)CN(Cc1cc(C(F)(F)F)cc(C(F)(F)F)c1)C2 | 15.8 µM (active) | –
38 | Cc1cccc(N2CCN(CC(=O)Nc3ccc(-n4cnnn4)cc3)CC2)c1C | – | -11.3% (inactive)
39 | CCCOc1ccc(C(=O)CCNc2ccc(C)c(Cl)c2)cc1 | – | 1.11% (inactive)
40 | CCN(CC)CCOc1ccc(Cc2ccccc2)cc1 | 15.8 µM (active) | –
41 | O=C(CCN1CCc2ccccc2C1)Nc1ccc(F)cc1 | inactive | –
42 | CO[C@@H]1COC(=O)[C@H]2CCCN2C(=O)C/C=C\[C@@H](C)[C@H](OC)COC(=O)[C@H]2CCCN2C(=O)C/C=C\[C@H]1C | – | -0.816% [at 11.4 µM] (inactive)
43 | c1nc(NCCN2CCOCC2)c2cc(-c3ccoc3)ccc2n1 | – | -2.85% [at 2.29 µM] (inactive)
44 | COC(=O)N1CCC2(CCCN(c3ccc(-c4ccccc4)cc3)C2)CC1 | 15.8 µM (active) | –
45 | CN(C)c1ccc(-c2cncnc2NCCN2CCOCC2)cc1 | – | 1.82% [at 2.29 µM] (inactive)
46 | COC(=O)[C@@]1(Cc2ccc(F)cc2)[C@H]2c3cc(C(=O)N4CCCC4)n(CCc4c[nH]c5ccc(OC)cc45)c3C[C@H]2CN1C(=O)c1ccccc1 | 7.94 µM (active) | –

Row | SMILES | AC50 | activity, negative = inhibition
47 | OC(COc1ccc(OCC(O)CN2CCCCCC2)cc1)CN1CCCCCC1 (stereo unspecified) | – | -0.623% (inactive)
48 | Cc1cnc(CNc2ncnc3ccc(-c4ccccc4C(F)(F)F)cc23)cn1 | – | -21.8% [at 2.29 µM] (inactive)
49 | COc1ccc2[nH]cc(C=O)c2c1 | inactive | –
50 | O=[N+]([O-])c1ccc2nc(-c3ccccc3)n(OCc3ccc(Cl)cc3)c2c1 | 4.47 µM (active) | –
51 | COc1ccc2c(c1)CCc1sc(NC(=O)c3ccc(C)cc3)nc1-2 | 5.01 µM (active) | –
52 | Cc1[nH]c2ccccc2c1C(c1ccccn1)N1CCC(C)CC1 (stereo unspecified) | – | -1.22% (inactive)
53 | Nc1nc2c(nc(Br)n2[C@@H]2O[C@H]3COP(=O)(O)O[C@H]3[C@@H]2O)c(=O)[nH]1 | – | -3.31% (inactive)
54 | O=[N+]([O-])/C=C/c1cn(Cc2ccccc2)c2ccccc12 | 11.2 µM (active) | –
55 | COc1ccc(C(=O)Nc2cccc(OC(=O)c3ccc(C)c(C)c3)c2)cc1 | 3.55 µM (active) | –
56 | CC(=O)C1=C(O)C=C(c2ccco2)CC1c1ccco1 (stereo unspecified) | 7.94 µM (active) | –
57 | c1ccc(Nc2ncncc2-c2ccoc2)cc1 | – | 4.61% [at 2.29 µM] (inactive)
58 | CC1(C)Cc2c(sc3nc(SCC(=O)NCc4ccccc4)n(-c4ccccc4)c(=O)c23)CS1 | 6.31 µM (active) | –
59 | Cc1ccnc(NS(=O)(=O)c2ccc(N=[N+]=[N-])cc2)n1 | – | -7.68% [at 11.4 µM] (inactive)
60 | Cc1cc2ccccn2c1C(=O)c1ccc(Cl)cc1 | 11.2 µM (active) | –
61 | O=C(O)C1CCC(=O)N(C2CC2)C1c1ccccc1 (stereo unspecified) | – | 1.83% (inactive)
62 | CCOC(=O)CC1NC(=O)c2ccccc21 (stereo unspecified) | – | -12.7% (inactive)
63 | Cc1[nH]nc(-c2ccc(OCc3cnn(-c4ccccc4)c3)cc2O)c1Oc1ccccc1F | 2 µM (active) | –
64 | COCCNc1ncnc2ccc(-c3ccccc3CN(C)C)cc12 | – | 25.7% [at 2.29 µM] (inactive)
65 | CCN1CCc2nc(N)oc2CC1 | – | -6.87% (inactive)
66 | COc1ccc(OCc2nnc(SCC(=O)O)n2N)cc1 | – | -18.9% (inactive)
67 | Cc1cccc(-c2nsc(SCC(=O)Nc3nccs3)n2)c1 | 1.58 µM (active) | –
68 | CN1CCCN([C@@H](c2ccccc2)c2ccc(Cl)cc2)CC1 | – | 0.463% [at 25.6 µM] (inactive)
69 | CSC1=N/C(=C\c2ccc(Br)o2)C(=O)S1 | 39.8 µM (active) | –

Row | SMILES | AC50 | activity, negative = inhibition
70 | C[C@@H]1/C=C\CC(=O)OC[C@H](C)C(=O)N2CCC[C@@H]2C(=O)OC1 | – | -11.7% [at 11.4 µM] (inactive)
71 | CC1=C(C(=O)O)N2C(=O)C(NC(=O)c3ccn(C)n3)C2SC1 (stereo unspecified) | – | -1.32% (inactive)
72 | Cc1c(/C=C2\SC(=O)N(CC(=O)Nc3ccc4c(c3)OCO4)C2=O)c2ccccc2n1C | – | -9.41% (inactive)
73 | C/C(=N\[N+](C)(C)C)c1ccc(C)c(C)c1 | – | 13% [at 11.4 µM] (inactive)
74 | O=C(CSc1nc2ccccc2o1)NC(=O)NCc1ccccc1 | 7.08 µM (active) | –
75 | CCNc1ncc2nc(-c3ccc(OC)cc3)c(=O)n(Cc3cccs3)c2n1 | – | -26.2% (inactive)
76 | CCCCC(=O)Nc1ccc(C(=O)NNC(=O)CCc2ccccc2)cc1 | – | 7.05% (inactive)
77 | CN(C)Cc1ccccc1-c1nccc(Nc2ccc(F)cc2)n1 | – | 6.01% [at 2.29 µM] (inactive)
78 | COc1ccc(-c2nc3cnc(N4CCN(C)CC4)nc3n(CCc3ccccc3)c2=O)cc1 | – | 2.38% (inactive)
79 | CCOCCCn1cnc2c(c1=O)c1nc3ccccc3nc1n2-c1ccccc1 | 15.8 µM (active) | –
80 | CN(C)C(=O)c1ccc(-c2nc(NCc3cccnc3)c3ccccc3n2)cc1 | – | 8.86% [at 2.29 µM] (inactive)
81 | Clc1ccccc1-c1ccc2ncnc(N3CCNCC3)c2c1 | – | -9.02% [at 2.29 µM] (inactive)
82 | CC(C)(C)CNCCO | – | 3.65% [at 11.4 µM] (inactive)
83 | Nc1ncnc2c1ncn2[C@@H]1O[C@@H](C(=O)NC2CC2)[C@H](O)[C@@H]1O | – | 26.2% (inactive)
84 | N/C(CC(=O)Nc1cc(C(F)(F)F)ccc1Cl)=N\O | – | 11.2% [at 11.4 µM] (inactive)
85 | CCNc1ncc2nc(-c3cn(C)c4ccccc34)c(=O)n(CCC#N)c2n1 | – | -3.8% (inactive)
86 | O=[N+]([O-])c1ccc(N2CCN(Cc3ccccc3)CC2)c(S(=O)(=O)N2CCOCC2)c1 | 17.8 µM (active) | –
87 | O=C(c1cnccn1)N1CCC2(CCCN(Cc3nccs3)C2)CC1 | 15.8 µM (active) | –
88 | COc1ccc(CCN(C(=O)C(F)(F)F)C(C(=O)NC2CCCC2)c2cccs2)cc1 (stereo unspecified) | 3.16 µM (active) | –
89 | COc1cccc(C(=O)N(C)c2nnc(-c3ccncc3)s2)c1 | 2 µM (active) | –
90 | Cc1ccc(S(=O)(=O)n2ccc(-c3cccc(OCc4c(F)cccc4Cl)c3)n2)cc1 | 1.58 µM (active) | –
91 | O=C1CC2(CCCC2)CC(=O)N1CCCCNC[C@H]1COc2ccccc2O1 | – | -16.7% (inactive)
